The target in experiment [1] is T1, Muscle, skeletal receptor tyrosine-protein kinase (Homo sapiens) (UniProt O15146).
T1 sequence (whole entry): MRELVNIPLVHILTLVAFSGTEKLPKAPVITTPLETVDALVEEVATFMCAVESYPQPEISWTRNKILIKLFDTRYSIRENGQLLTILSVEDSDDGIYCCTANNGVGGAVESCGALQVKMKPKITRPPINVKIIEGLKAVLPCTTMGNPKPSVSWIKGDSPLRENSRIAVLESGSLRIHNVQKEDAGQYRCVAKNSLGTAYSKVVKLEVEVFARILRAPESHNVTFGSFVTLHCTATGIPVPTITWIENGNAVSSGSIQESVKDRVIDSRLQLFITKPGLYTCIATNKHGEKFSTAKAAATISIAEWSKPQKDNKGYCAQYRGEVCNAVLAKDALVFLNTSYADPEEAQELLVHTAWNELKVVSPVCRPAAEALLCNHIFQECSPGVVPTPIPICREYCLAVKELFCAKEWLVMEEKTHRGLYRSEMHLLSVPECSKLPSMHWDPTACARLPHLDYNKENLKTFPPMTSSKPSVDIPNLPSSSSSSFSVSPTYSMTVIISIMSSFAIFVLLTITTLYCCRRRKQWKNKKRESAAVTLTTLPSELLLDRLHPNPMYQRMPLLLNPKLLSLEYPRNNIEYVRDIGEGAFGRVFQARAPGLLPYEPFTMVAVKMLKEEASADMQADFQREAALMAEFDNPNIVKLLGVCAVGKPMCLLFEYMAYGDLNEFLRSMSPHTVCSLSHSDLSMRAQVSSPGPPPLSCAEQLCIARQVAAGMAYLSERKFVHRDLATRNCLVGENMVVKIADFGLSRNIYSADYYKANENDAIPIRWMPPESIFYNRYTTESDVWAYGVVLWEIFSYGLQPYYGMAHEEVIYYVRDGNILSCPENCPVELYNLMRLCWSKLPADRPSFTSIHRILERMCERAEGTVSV
The settings on record: at 1 µM.

Experiment [2] deals with T1, Muscle, skeletal receptor tyrosine-protein kinase (Homo sapiens). The settings on record: at 10 µM.
The target of experiment [3] is T2, Serine/threonine-protein kinase Nek11 (Homo sapiens) (UniProt Q8NG66).
T2 sequence (whole entry): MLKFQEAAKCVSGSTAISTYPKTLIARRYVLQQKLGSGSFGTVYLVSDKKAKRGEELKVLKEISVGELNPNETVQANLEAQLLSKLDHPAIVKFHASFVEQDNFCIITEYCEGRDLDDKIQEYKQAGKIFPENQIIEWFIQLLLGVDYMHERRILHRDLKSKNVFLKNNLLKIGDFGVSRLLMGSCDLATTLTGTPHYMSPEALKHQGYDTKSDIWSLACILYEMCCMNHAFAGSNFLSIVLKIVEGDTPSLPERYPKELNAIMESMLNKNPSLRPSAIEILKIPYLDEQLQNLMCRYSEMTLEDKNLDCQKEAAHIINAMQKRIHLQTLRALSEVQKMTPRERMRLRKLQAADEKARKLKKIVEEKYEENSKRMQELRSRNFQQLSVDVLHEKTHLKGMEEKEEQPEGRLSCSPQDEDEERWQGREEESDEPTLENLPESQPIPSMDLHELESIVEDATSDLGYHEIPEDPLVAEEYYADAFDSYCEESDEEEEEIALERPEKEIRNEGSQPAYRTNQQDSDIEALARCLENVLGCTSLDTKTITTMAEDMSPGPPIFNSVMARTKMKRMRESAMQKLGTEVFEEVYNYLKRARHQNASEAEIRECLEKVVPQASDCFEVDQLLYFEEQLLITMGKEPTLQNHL
The settings on record: at 1 µM.

Experiment [4] deals with T2, Serine/threonine-protein kinase Nek11 (Homo sapiens). The settings on record: at 10 µM.
For experiment [5], the target named is T3, Serine/threonine-protein kinase Nek2 (Homo sapiens) (UniProt P51955).
T3 sequence (whole entry): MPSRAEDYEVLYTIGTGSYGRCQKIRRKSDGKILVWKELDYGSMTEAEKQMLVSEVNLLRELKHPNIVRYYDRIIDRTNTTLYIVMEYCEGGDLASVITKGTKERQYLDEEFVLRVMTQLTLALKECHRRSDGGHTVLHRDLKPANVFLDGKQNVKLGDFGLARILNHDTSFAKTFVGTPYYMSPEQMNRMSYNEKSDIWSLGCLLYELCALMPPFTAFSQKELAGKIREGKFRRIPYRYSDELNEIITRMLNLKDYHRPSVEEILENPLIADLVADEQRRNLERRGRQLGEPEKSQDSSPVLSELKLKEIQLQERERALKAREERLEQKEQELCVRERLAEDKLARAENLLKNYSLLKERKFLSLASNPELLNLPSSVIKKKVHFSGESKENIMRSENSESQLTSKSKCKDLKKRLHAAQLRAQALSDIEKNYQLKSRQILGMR
The settings on record: at 10 µM.

In experiment [6] the target is T4, Serine/threonine-protein kinase Nek3 (Homo sapiens) (UniProt P51956).
T4 sequence (whole entry): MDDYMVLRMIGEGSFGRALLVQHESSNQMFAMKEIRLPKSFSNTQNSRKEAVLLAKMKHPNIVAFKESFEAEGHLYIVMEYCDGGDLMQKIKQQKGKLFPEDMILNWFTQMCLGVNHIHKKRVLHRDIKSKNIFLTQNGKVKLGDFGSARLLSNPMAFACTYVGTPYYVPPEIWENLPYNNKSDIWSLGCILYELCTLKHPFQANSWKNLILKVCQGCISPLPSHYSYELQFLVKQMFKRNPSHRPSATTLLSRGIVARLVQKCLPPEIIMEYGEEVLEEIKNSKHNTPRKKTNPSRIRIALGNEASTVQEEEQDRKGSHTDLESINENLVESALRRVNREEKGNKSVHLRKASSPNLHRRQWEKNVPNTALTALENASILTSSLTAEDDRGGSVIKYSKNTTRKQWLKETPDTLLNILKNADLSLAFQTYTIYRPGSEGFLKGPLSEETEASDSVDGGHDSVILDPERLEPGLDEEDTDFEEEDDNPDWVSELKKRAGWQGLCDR
The settings on record: at 10 µM.

Experiment [7] deals with Serine/threonine-protein kinase tousled-like 2 (Homo sapiens) (UniProt Q86UE8). The settings on record: at 1 µM.
Sequence of Serine/threonine-protein kinase tousled-like 2 (Homo sapiens) (Q86UE8 whole entry, looked up): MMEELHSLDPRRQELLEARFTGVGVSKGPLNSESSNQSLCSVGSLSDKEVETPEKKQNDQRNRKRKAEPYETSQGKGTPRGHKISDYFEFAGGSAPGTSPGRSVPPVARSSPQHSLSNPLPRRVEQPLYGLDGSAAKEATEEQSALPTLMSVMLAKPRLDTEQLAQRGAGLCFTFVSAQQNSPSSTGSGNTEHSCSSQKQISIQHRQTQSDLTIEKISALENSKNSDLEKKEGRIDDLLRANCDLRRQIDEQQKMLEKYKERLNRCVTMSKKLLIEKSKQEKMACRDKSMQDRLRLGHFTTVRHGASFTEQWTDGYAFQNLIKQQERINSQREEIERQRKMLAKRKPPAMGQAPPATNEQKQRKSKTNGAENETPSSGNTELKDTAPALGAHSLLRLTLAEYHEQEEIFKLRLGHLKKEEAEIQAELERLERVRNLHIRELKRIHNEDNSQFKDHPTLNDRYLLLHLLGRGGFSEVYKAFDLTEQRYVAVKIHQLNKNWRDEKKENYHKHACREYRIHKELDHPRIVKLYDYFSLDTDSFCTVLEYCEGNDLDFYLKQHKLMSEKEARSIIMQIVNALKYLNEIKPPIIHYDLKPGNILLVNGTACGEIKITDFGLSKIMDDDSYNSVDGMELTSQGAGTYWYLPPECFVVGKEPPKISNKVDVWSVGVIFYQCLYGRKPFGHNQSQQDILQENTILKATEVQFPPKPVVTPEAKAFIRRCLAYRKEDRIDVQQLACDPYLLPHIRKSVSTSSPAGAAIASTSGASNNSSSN
The target is the same in experiment [8]. The settings on record: at 10 µM.
In experiment [9] the target is T5, Testis-specific serine/threonine-protein kinase 1 (Homo sapiens) (UniProt Q9BXA7).
T5 sequence (whole entry): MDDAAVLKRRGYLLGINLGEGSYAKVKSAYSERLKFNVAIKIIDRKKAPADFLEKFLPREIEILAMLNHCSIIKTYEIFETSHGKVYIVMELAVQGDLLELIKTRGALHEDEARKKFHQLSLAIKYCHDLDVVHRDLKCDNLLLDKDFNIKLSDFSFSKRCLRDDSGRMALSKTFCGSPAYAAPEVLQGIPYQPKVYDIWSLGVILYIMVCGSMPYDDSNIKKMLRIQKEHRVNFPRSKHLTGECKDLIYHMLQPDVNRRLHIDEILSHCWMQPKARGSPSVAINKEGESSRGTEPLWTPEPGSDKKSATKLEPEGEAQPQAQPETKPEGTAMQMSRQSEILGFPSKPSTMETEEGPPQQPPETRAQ
The settings on record: at 1 µM.

Experiment [10] addresses T5, Testis-specific serine/threonine-protein kinase 1 (Homo sapiens). The settings on record: at 10 µM.
Experiment [11] deals with T6, Tyrosine-protein kinase Tec (Homo sapiens) (UniProt P42680).
T6 sequence (whole entry): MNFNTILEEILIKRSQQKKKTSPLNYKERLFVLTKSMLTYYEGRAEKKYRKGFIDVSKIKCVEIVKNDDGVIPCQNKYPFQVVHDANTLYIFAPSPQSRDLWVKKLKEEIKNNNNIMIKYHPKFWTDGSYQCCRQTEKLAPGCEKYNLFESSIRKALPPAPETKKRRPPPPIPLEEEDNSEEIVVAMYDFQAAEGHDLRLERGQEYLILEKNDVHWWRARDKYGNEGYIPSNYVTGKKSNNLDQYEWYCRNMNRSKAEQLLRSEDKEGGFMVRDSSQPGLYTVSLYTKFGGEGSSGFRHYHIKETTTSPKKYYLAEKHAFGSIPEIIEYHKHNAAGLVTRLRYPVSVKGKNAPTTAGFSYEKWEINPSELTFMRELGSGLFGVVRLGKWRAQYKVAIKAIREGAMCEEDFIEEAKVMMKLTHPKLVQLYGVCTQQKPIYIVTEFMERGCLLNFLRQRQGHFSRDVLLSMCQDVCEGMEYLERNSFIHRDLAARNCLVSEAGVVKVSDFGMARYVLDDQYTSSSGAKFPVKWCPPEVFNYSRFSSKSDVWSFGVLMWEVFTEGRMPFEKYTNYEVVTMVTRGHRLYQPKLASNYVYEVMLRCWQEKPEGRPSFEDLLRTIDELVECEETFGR
The settings on record: at 1 µM.

Experiment [12] concerns the target T6, Tyrosine-protein kinase Tec (Homo sapiens). The settings on record: at 10 µM.
Experiment [13] addresses Angiopoietin-1 receptor (Homo sapiens) (UniProt Q02763). The settings on record: at 1 µM.
For experiment [14] the target is unchanged. The settings on record: at 10 µM.
Experiment [15] has as its target High affinity nerve growth factor receptor (Homo sapiens) (UniProt P04629). The settings on record: at 1 µM.
Experiment [16] shares this target. The settings on record: at 10 µM.
The target in experiment [17] is BDNF/NT-3 growth factors receptor (Homo sapiens) (UniProt Q16620). The settings on record: at 1 µM.
Sequence of BDNF/NT-3 growth factors receptor (Homo sapiens) (Q16620 32-822 limits assumed): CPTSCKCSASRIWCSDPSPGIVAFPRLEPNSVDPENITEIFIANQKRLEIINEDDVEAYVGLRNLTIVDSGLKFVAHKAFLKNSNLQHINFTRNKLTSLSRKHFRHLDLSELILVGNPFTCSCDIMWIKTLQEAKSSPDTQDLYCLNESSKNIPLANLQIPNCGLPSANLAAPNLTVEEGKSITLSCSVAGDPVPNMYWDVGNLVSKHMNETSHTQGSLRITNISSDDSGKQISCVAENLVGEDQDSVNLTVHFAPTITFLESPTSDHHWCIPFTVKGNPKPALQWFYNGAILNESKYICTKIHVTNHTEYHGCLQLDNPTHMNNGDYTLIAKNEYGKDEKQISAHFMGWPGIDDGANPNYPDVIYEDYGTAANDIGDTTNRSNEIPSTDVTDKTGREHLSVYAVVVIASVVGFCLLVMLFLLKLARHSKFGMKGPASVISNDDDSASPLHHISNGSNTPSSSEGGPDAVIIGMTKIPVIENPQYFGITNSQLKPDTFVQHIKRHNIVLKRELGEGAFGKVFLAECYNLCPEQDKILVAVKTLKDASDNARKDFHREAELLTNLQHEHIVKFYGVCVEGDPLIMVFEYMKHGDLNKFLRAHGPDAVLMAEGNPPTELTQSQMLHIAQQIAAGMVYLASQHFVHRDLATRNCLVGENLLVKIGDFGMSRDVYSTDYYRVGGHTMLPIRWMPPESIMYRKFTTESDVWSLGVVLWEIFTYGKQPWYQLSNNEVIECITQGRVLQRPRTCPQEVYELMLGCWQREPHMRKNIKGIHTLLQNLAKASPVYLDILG
Experiment [18] addresses T4, Serine/threonine-protein kinase Nek3 (Homo sapiens). The settings on record: at 1 µM.
In experiment [19] the target is T3, Serine/threonine-protein kinase Nek2 (Homo sapiens). The settings on record: at 1 µM.
Experiment [20] deals with T7, Testis-specific serine/threonine-protein kinase 2 (Homo sapiens) (UniProt Q96PF2).
T7 sequence (whole entry): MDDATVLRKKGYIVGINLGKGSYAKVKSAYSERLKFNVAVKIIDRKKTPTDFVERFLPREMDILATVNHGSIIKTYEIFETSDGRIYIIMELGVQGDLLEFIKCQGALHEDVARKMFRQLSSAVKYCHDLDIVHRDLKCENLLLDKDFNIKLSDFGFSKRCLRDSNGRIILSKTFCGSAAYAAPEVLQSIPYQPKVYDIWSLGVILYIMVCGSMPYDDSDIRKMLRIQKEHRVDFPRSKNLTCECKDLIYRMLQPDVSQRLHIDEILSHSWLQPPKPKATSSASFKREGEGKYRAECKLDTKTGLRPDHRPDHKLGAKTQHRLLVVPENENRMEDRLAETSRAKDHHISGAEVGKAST
The settings on record: at 10 µM.

Sequence of Angiopoietin-1 receptor (Homo sapiens) (Q02763 whole entry): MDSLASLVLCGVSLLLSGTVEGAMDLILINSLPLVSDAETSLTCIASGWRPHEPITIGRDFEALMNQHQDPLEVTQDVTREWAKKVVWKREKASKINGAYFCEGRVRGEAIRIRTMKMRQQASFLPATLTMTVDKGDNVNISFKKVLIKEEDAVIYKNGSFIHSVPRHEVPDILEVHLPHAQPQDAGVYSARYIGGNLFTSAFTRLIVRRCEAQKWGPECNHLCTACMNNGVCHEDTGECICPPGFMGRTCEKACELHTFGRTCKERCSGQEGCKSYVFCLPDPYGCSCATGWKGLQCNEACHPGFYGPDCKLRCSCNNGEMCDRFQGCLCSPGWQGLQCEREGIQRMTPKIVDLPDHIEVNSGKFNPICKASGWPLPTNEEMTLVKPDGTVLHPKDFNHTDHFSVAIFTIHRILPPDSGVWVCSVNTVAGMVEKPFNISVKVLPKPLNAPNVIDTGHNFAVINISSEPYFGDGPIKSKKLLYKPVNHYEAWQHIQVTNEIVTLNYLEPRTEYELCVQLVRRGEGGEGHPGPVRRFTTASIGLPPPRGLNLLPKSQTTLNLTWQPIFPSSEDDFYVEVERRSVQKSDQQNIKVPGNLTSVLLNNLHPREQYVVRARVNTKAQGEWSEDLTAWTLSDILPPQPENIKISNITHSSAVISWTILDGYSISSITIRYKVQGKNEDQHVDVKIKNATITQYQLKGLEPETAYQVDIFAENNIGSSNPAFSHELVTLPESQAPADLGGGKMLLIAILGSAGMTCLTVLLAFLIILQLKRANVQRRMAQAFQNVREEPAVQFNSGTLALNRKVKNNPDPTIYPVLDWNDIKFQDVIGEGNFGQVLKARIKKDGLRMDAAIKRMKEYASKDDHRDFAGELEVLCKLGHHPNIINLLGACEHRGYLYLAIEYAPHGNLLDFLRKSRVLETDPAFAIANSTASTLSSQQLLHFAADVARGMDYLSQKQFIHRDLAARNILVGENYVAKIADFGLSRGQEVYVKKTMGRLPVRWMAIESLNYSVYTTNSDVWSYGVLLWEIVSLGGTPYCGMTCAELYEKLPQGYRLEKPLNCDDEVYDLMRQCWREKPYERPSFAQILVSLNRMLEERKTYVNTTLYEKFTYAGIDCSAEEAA
Sequence of High affinity nerve growth factor receptor (Homo sapiens) (P04629 33-796 limits assumed): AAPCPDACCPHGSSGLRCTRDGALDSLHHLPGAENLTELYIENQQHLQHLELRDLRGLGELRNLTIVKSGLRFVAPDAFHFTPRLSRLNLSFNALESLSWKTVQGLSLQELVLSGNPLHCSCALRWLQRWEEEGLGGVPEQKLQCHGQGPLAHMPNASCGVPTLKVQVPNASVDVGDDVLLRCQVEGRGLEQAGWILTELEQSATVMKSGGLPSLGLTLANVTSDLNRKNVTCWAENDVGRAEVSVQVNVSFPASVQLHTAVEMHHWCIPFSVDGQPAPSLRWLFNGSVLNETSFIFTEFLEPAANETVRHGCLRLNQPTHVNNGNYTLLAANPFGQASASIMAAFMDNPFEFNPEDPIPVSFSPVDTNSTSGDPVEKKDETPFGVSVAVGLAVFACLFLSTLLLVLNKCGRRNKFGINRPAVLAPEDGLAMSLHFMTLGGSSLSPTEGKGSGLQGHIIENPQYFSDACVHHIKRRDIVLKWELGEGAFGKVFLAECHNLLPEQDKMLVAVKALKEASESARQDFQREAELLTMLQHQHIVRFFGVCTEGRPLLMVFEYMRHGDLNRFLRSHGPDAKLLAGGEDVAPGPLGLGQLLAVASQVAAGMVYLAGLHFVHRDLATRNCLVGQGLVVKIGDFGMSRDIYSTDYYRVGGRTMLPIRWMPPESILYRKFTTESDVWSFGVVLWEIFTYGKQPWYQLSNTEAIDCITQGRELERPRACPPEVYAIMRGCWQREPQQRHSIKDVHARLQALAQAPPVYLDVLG

As a reminder, the residual activity is the signal under treatment as a percentage of the control signal. Turning to `CN(C)CCCn1cc(C2=C(c3c[nH]c4ccccc34)C(=O)NC2=O)c2ccccc21`, the residual activity in experiment [1] came to 134%; in experiment [2] it was 74%; in [3], 72%; in experiment [4] it was 59%; in experiment [5], 105%; in experiment [6] it was 90%. For the same molecule, the residual activity in experiment [7] stood at 21%; in experiment [8] it was 2%; in [9] it was 86%; in experiment [10], 37%; in experiment [11], 113%; in experiment [12], 65%. The residual activity stood at 120% in experiment [13]; 60% in experiment [14]; 48% in experiment [15]; 13% in [16]; 36% in experiment [17].
Turning to `N#CCCc1ccc2c(c1)-c1[nH]c3ccc([N+](=O)[O-])cc3c1CC(=O)N2`, the residual activity in experiment [1] worked out at 68%; in experiment [2], 32%; in experiment [4], 72%; in [18] it was 79%; in [6], 67%; in [9], 39%. Besides, the residual activity in [10] was determined as 21%; in experiment [12] it was 29%; in experiment [15], 54%; in experiment [16], 23%; in experiment [17], 71%.
As to `CO[C@@H]1[C@H](N(C)C(=O)c2ccccc2)C[C@H]2O[C@]1(C)n1c3ccccc3c3c4c(c5c6ccccc6n2c5c31)C(=O)NC4`, the residual activity in experiment [1] is 32%; in [2], 13%; in experiment [3] it was 47%; in [4], 49%; in experiment [19] it was 82%; in [5] it was 86%. For the same molecule, the residual activity in [18] is 102%; in experiment [6], 37%; in [8], 72%; in experiment [9], 15%; in experiment [10], 6%; in [20], 30%. For the same molecule, the residual activity in experiment [11] is 85%; in experiment [12], 40%; in experiment [13], 133%; in [14], 73%; in experiment [15], 0%; in experiment [16] it was -1%. Moreover, in experiment [17], the residual activity amounted to 23%.
`c1ccc2c(-c3ccncc3)c[nH]c2c1`: the residual activity in [1] was determined as 88%; in [2], 82%; in experiment [3], 89%; in experiment [4], 67%; in [19], 78%; in [5] it was 88%. The residual activity in [7] was found to be 103%; in [8] it was 85%; in [9], 94%; in experiment [10] it was 89%; in [20], 95%; in experiment [11] it was 103%. The residual activity worked out at 85% in experiment [12]; 77% in experiment [13]; 88% in experiment [14]; 91% in experiment [15]; 55% in experiment [16]; 134% in experiment [17].

The values above are taken from ChEMBL document CHEMBL2218924, “A broad activity screen in support of a chemogenomic map for kinase signalling research and drug discovery” (Biochem J, 2013).
